Compound activity deposited in PubChem by The Scripps Research Institute Molecular Screening Center.
In the library only some 2.4% were active in any assay of this set; here they are far more common.
CHO-K1 Ca antag – nonselective inhibitor or artifact in parental CHO-K1 cells; 360,000 tested, 0.6% active; inhibition, % at 3 µM; ATP-induced calcium, Fluo-8 fluorescence;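 active = inhibition above a per-plate cutoff, the plate's mean sample inhibition plus 3 SD, cut at about 24% in these data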;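 also: 0% = DMSO plus EC80 ATP and 100% = DMSO alone without ATP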
M1 antag – blocks human M1 muscarinic receptor. P11229. CHO-K1 hM1, Fluo-8 calcium fluorescence, ACh EC80 antagonist. inhibition, % at 3 µM. 360,000 tested, 1.3% active. AID 588852;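 active = percent inhibition above its own plate's cutoff, namely the mean of that plate's compound wells plus 3 SD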;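 also: peak over basal fluorescence ratio during 140 s after agonist addition; 0% = ACh EC80 plus DMSO and 100% = DMSO alone without agonist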
Target sequence (P11229 whole entry, looked up): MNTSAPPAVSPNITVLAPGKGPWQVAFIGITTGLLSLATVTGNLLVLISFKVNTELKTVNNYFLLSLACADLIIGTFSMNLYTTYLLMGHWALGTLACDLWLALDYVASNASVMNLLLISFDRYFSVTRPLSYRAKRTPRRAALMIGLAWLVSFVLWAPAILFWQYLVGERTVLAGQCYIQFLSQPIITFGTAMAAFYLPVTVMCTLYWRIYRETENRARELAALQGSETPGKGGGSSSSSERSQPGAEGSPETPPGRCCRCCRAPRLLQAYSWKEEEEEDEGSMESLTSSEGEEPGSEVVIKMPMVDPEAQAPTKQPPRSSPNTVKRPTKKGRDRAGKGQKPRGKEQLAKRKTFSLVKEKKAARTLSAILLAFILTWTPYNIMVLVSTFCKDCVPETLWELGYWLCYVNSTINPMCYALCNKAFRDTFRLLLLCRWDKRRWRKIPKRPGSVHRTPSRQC
M1 PAM – potentiates human M1 receptor response to acetylcholine | P11229 | CHO-K1 hM1, Fluo-8 calcium fluorescence, ACh EC20; 0% = ACh EC20, 100% = maximal ACh | activation, % at 3 µM | 360,000 tested, 0.088% active | AID 588819; in the data active = activation above about 19%, passing the limit was not always enough
CHO-K1 Ca PAM – counter-screen for M1 PAMs: effect in parental CHO-K1 cells; ATP EC20, Fluo-8 calcium fluorescence; 0% at ATP EC20, 100% at ATP max; activation, % at 3 µM; 360,000 tested, 0.02% active; AID 602247;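 active = activation above the run cutoff, the mean activation of all test compounds plus 3 SD, cut at about 40% in these data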;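 also: peak over basal fluorescence ratio in a 140 s read after ATP addition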
M1 ag – agonists of human M1 muscarinic receptor. activation, % at 3 µM. AID 588814. 360,000 tested, 0.33% active. P11229. CHO-K1 hM1, Fluo-8 calcium fluorescence, agonist mode; 0% DMSO, 100% acetylcholine EC100;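 active = activation above the run's mean compound activation plus 3 SD, cut at about 16% in these data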;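 also: peak over basal fluorescence ratio within a 140 s kinetic read after compound addition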
CHO-K1 Ca ag – counter-screen for M1 agonists: effect in parental CHO-K1 cells; Fluo-8 calcium fluorescence; scaled to maximal ATP response, vehicle zero; activation, % at 3 µM; 360,000 tested, 0.48% active; AID 602248; in the data active = activation above about 15%;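 also: untransfected CHO-K1 host cells lacking M1 receptor as counterscreen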
* hit, by the source's call.

SMILES	CHO-K1 Ca antag	M1 antag	M1 PAM	CHO-K1 Ca PAM	M1 ag	CHO-K1 Ca ag
Cc1ccc(C(=O)OCC(=O)NC(=O)c2ccc(C(C)(C)C)cc2)c(O)c1	14.8	33.5*	-12.1	-8.3	1.3	-0.3
CCOC(=O)C1(CCOC)CCN(C/C=C/c2ccccc2OC)CC1	30.7*	16.8	-10.8	-1.3	-5.3	5.5
Cc1ccc(NC(=O)Nc2ccc(F)cc2)cc1Cl	25.8*	10.5	-19.8	-6.0	2.5	11.7
Cc1ccc(S(=O)(=O)Nc2ccc(NC(=O)c3c(F)c(F)c(F)c(F)c3F)cc2)cc1	-6.7	21.8	-4.5	15.3	24.5*	14.6
CCCCN1C2=NCCCN2c2ccccc21	1.7	11.5	-6.4	-3.9	-8.0	0.2
Cc1ccc(S(=O)(=O)CCSc2cccc(C(=O)Nc3ccccc3C(=O)O)c2)cc1	-0.2	6.0	36.6*	2.3	-2.5	-0.5
CS(=O)(=O)N1CCCC(c2nc(-c3ccc(S(=O)(=O)NCc4ccccc4)cc3)no2)C1 (configuration not stated)	33.5*	35.8*	-18.2	-13.7	3.3	14.8
Cn1c(=O)[nH]c(=O)c2c1nc(CN1CCN(c3cccc(Cl)c3)CC1)n2CCc1ccccc1	-21.6	-16.8	14.2	18.5	1.3	0.0
CC1=C(C(=O)N2CCCC(CCC(=O)NCc3ccc(F)c(F)c3)C2)OCCO1 (configuration not stated)	-19.3	-14.1	6.6	10.8	-2.7	0.7
O=C(Nc1cccc(C(F)(F)F)c1)Oc1ccc(Cl)c2cccnc12	35.6*	42.2*	-16.1	-33.0	-1.3	15.5*
O=C(O)c1cccc2c1C(=O)c1ccc(N3CCCCC3)cc1S2(=O)=O	-7.5	5.4	-0.6	19.6	-2.8	3.1
COc1ccc(CCNC(=O)Cn2cnc3sc(C)c(-c4ccc(F)cc4)c3c2=O)cc1OC	-11.6	4.5	1.4	2.1	18.2*	6.5
CCOC(=O)N1CCN(C(=O)c2ccc3c(=O)n(CCC4=CCCCC4)c(=O)[nH]c3c2)CC1	6.0	66.2*	-22.6	-4.3	-5.0	0.8
O=C(CN1C(=O)C2C3CC(C(Br)C3Br)C2C1=O)Nc1ccc(C(=O)O)cc1 (configuration not stated)	-9.8	-7.6	8.0	6.5	-2.4	0.8
O=S(=O)(Nc1ccc(NS(=O)(=O)c2ccccc2)c(Cl)c1)c1ccccc1	-12.1	-29.4	9.7	21.8	-1.1	0.6
COC(=O)c1ccc(CO/N=C(\NC(C)=O)c2nonc2NC(C)=O)cc1	-9.4	-8.0	2.2	17.1	17.0*	0.5
CCCc1cc(NCc2ccccn2)n2c(nc3ccccc32)c1C#N	-4.4	1.7	-3.5	12.9	-6.5	15.1*
CCOC(=O)c1[nH]c2ccc(OC)cc2c1NC(=O)CN1CCc2ccccc2C1	17.2	22.6*	-9.3	4.1	-1.8	3.7
O=[N+]([O-])c1ccc(C[n+]2cccc3c4ccccc4ccc32)cc1	-15.8	0.5	0.5	21.4	-4.9	1.6
Cc1noc(C)c1COc1ccc(C(=O)Nc2cccnc2)cc1	-11.5	70.6*	-25.6	1.9	-7.8	0.8
CCC1(c2ccccc2)NC(=O)N(CC(=O)Nc2cc(S(=O)(=O)N3CCCCCC3)ccc2OC)C1=O (configuration not stated)	20.7	32.3*	-6.0	0.3	0.3	8.8
S=c1[nH]nc(COc2ccccc2)n1/N=C/c1ccco1	-2.4	-3.2	11.7	16.9	-8.3	0.7
Cc1ccccc1NC(=O)NNC(=O)c1ccc2ccccc2c1O	16.6	7.4	-1.8	-24.5	-1.6	0.1
Cc1ccc2c(c1)C1(SC(C)C(=O)N1c1ccc(Cl)cc1)C(=O)N2 (configuration not stated)	-0.1	25.2	-26.5	11.6	-12.4	1.6
COc1ccc2c(COC(=O)c3cccc(S(=O)(=O)NCC(C)C)c3)cc(=O)oc2c1	20.4	37.8*	-23.7	-12.1	-2.0	17.4*
SMILES	CHO-K1 Ca antag	M1 antag	M1 PAM	CHO-K1 Ca PAM	M1 ag	CHO-K1 Ca ag
Cc1ccc2c(c1)C(=O)C(=O)N2Cc1ccc(C(F)(F)F)cc1	5.3	7.7	3.6	-12.3	22.9*	6.7
O=C(Nc1ccc(Cl)c(Cl)c1)O/N=C/c1ccncc1	28.1*	16.7	-7.2	1.2	1.7	12.4
COc1ccccc1C1=NOC(Cn2c(NCCCO)nc3c2c(=O)n(C)c(=O)n3C)C1 (configuration not stated)	-10.7	-4.7	1.7	20.7	-4.0	1.7
CCOC(=O)N1CCC(NC(=O)C2CCCN(Cc3nc(-c4ccc(CC)cc4)oc3C)C2)CC1 (configuration not stated)	23.7*	11.2	-8.7	0.5	-2.0	6.6
Cc1cccc(N2C(=O)c3cccc4cccc(c34)C2=O)c1	-15.6	-16.0	11.4	14.5	-1.3	0.5
COc1ccc(C(C)=O)cc1COC(=O)CNC(=O)c1ccc(Cl)cc1	29.3*	-1.9	5.2	-13.6	-7.7	10.8
O=C(Nc1ccc(Cl)cc1)Nc1csc([N+](=O)[O-])c1	15.5	28.9	-2.6	2.4	7.5	16.5*
O=C(/C=C/c1cccs1)N1CCc2ccccc21	-12.3	-10.4	7.9	23.1	-7.7	-0.6
Cn1c(SCC(=O)NCc2ccc(F)cc2)nc2ccccc21	0.8	-2.5	2.7	14.9	-6.4	0.7
COc1ccccc1OCC(=O)NNC(=O)C1CCN(c2ncnc3sc(C)c(C)c23)CC1	-11.6	11.7	-11.7	0.1	-2.5	7.9
Cc1cc(=O)[nH]c(=S)n1-c1ccccc1	-30.8	-5.4	-0.5	22.9	-2.1	0.3
CCC(=O)Nc1ccc(NC(=S)NC(=O)/C=C/c2ccco2)cc1	-1.2	-18.4	14.2	17.1	-1.7	0.6
C=CCn1c(SCC(C)=O)nnc1-c1ccc2ncccc2c1	2.6	-7.2	4.1	9.9	-2.4	2.2
CCn1c(SCC(N)=O)nnc1-c1ccco1	13.6	3.2	7.1	-2.6	0.3	0.8
CC(=O)c1ccc(N(C(=O)CS(=O)CC(=O)Nc2ccc(F)cc2)C(C(=O)NC2CCCCC2)c2cccs2)cc1 (configuration not stated)	25.4*	-2.0	-0.7	-11.5	-4.7	-0.7
Cc1ccc(-c2ccccc2NC(=O)C2C3C=CC(C3)C2C(=O)O)o1 (configuration not stated)	-5.2	-7.8	10.0	14.8	-1.6	0.4
